UCHL1 block = inhibitors of human UCHL1 deubiquitinase; inhibition, % at 20 µM; purified UCHL1, Ub-rhodamine cleavage fluorescence; AID 1645859, 2021; hit rate 0.2% among 47,000; Ubiquitin carboxyl-terminal hydrolase isozyme L1 (Homo sapiens), P09936
OTUD3 block = inhibitors of human OTUD3 deubiquitinase. OTU domain-containing protein 3 (Homo sapiens), Q5T2D3. purified OTUD3, Ub-rhodamine fluorescence, 2 h. inhibition, % at 25 µM. hit rate 0.7% among 47,000. AID 1645858, 2021
USP7 block = inhibitors of human USP7 deubiquitinase; Ubiquitin carboxyl-terminal hydrolase 7 (Homo sapiens), Q93009; purified USP7, Ub-rhodamine cleavage fluorescence; inhibition, % at 20 µM; hit rate 0.3% among 47,000; AID 1645854, 2021
USP10 block = inhibitors of human USP10 deubiquitinase; purified USP10, Ub-rhodamine fluorescence, 60 min; AID 1645856, 2021; inhibition, % at 20 µM; hit rate 1.1% among 47,000
Numbers without * were called inactive. In the library only some 1.7% were active in any assay of this set; here they are far more common. No stated cut-off is given here; in the data, active means inhibition above about 30%; inactive means the rest.

CC(C)c1cc2c(c(O)c1O)C1(C(=O)O)CCCC(C)(C)C1CC2 (centres undefined) was read as UCHL1 block 2, OTUD3 block 46*, USP7 block 16 and USP10 block 15.
`CO[C@H]1[C@@H](O)[C@H](C)O[C@H](O[C@H]2[C@H](Oc3cccc4c(O)c5c(=O)oc6ccc(C)c7c(=O)oc(c34)c5c67)O[C@H](C)[C@H](O)[C@@H]2O)[C@@H]1O` gave UCHL1 block -162, OTUD3 block 51*, USP7 block -160 and USP10 block -15.
For CC(C)c1cc2c(c(O)c1O)[C@@]1(C(=O)O)CCCC(C)(C)[C@@H]1CC2 the results were UCHL1 block 8, OTUD3 block 36*, USP7 block 15 and USP10 block 15.
Screening COc1ccc2c(c1)nc(C(F)(F)F)n2C1CCN(Cc2cccc(O)c2)CC1 returned UCHL1 block 2, OTUD3 block -20, USP7 block 5 and USP10 block 1.
For COc1ccc(OC)c(-c2c(C#N)c(C)nc3c2N2CCC3CC2)c1 the results were UCHL1 block -1, OTUD3 block 33*, USP7 block 8 and USP10 block -1.
For O=C1Nc2ccc(Cl)cc2C(c2cccc(O)c2)=NC1O (centres undefined) the results were UCHL1 block 2, OTUD3 block 7, USP7 block -1 and USP10 block 1.
`O=C(N[C@@H]1CN2CCC1CC2)c1cccc2[nH]cnc12` gave UCHL1 block 0, OTUD3 block 2, USP7 block 1 and USP10 block 0.
`CN(C)[C@@H]1C(=O)C(C(N)=O)=C(O)[C@@]2(O)C(=O)C3=C(O)c4c(O)cccc4[C@@](C)(O)C3[C@H](O)[C@@H]12` (some centres undefined) gave UCHL1 block 90*, OTUD3 block 90*, USP7 block 89* and USP10 block 62*.
For COc1c(Cl)ccc2c(=O)c3c(oc12)C1=C2[C@@H](OCO1)[C@@H](OC)c1cc4c(c(O)c1[C@@]2(O)[C@H]3O)C(=O)N(C)[C@H](OC)[C@@H]4O the results were UCHL1 block 12, OTUD3 block 32*, USP7 block 4 and USP10 block -8.
Screening O=C(N[C@H]1CN2CCC1CC2)c1ccc(Cl)cc1 returned UCHL1 block 2, OTUD3 block 4, USP7 block 3 and USP10 block 0.
`O=C(NC1CCCC1)C1=NOC2(CCNC2)C1` (centres undefined) gave UCHL1 block 1, OTUD3 block -1, USP7 block 4 and USP10 block -12.
`Cc1cc(O)cc2oc(=O)c3c(O)cc(O)cc3c12` gave UCHL1 block 2, OTUD3 block -2, USP7 block 4 and USP10 block 7.
`CCCCCC(O)c1c(O)cc2c(c1O)C(=O)c1c(O)cc(O)cc1C2=O` (centres undefined) gave UCHL1 block 6, OTUD3 block -74, USP7 block -104 and USP10 block 33*.
Screening O=C(Cc1cccs1)N1CCN(Cc2nnnn2-c2ccc(F)c(F)c2)CC1 returned UCHL1 block -2, OTUD3 block -3, USP7 block 0 and USP10 block 0.
Screening COC1=CC(=O)OC(/C=C/c2ccccc2)C1 (centres undefined) returned UCHL1 block 5, OTUD3 block 10, USP7 block -21 and USP10 block 9.
For O=C1C=C2C(=CCOC2O)O1 (centres undefined) the results were UCHL1 block -2, OTUD3 block 5, USP7 block -2 and USP10 block 0.
For CS(=O)(=O)c1ccc(C(=O)N(Cc2cccnc2)C2CCN(Cc3ccncc3)CC2)cc1 the results were UCHL1 block -2, OTUD3 block 8, USP7 block -2 and USP10 block -4.
For CC(C)=CCC[C@H](C(=O)O)[C@@H]1CC[C@]2(C)C3=C(CC[C@@]12C)[C@@]1(C)CCC(=O)C(C)(C)C1CC3 (some centres undefined) the results were UCHL1 block 0, OTUD3 block 11, USP7 block 6 and USP10 block 38*.
For CC(C)=CCCC1(C)C=Cc2c(O)c3c(c(CC=C(C)C)c2O1)O[C@]12C(=C[C@@H]4CC1C(C)(C)O[C@@]2(C/C=C(/C)C(=O)O)C4=O)C3=O (some centres undefined) the results were UCHL1 block 64*, OTUD3 block 77*, USP7 block 84* and USP10 block 75*.
`CC(=O)N[C@@H]1[C@H]2[C@@H]3CCN2C[C@H]1O3` gave UCHL1 block 0, OTUD3 block 17, USP7 block 3 and USP10 block 1.
O=C(Nc1cccnc1)c1cccn(Cc2ccc(C(F)(F)F)cc2)c1=O was read as UCHL1 block -3, OTUD3 block -9, USP7 block 0 and USP10 block -1.
For CC[C@@H]1[C@@H](C)O[C@@](O)([C@@H](C)[C@H](O)[C@H](C)[C@H]2OC(=O)/C=C/C=C/[C@H](C)[C@@H]([C@@H](C)[C@@H](O)[C@H](C)[C@@]3(O)C[C@@H](O[C@H]4C[C@H](O)[C@H](O)[C@H](C)O4)[C@H](CC)[C@@H](C)O3)OC(=O)/C=C/C=C/[C@@H]2C)C[C@H]1O[C@H]1C[C@H](O)[C@H](O)[C@H](C)O1 the results were UCHL1 block 13, OTUD3 block 0, USP7 block 51* and USP10 block 1.
`COC(=O)[C@]1(O)O[C@@]2(C(=O)OC)c3c(oc4cc(C)cc(O)c4c3=O)[C@H]3c4c(oc5cc(C)cc(O)c5c4=O)C[C@H]1[C@H]32` gave UCHL1 block -21, OTUD3 block 32*, USP7 block -22 and USP10 block -7.
For Cn1c(=O)c2ncnnc2n(C)c1=O the results were UCHL1 block 50*, OTUD3 block 90*, USP7 block -68 and USP10 block 89*.
`O=C(c1cc(Cl)c(Cl)[nH]1)c1cc(Cl)cc(Cl)c1O` gave UCHL1 block -3, OTUD3 block 1, USP7 block -10 and USP10 block 40*.
COC(=O)[C@@]1(O)c2c(oc3cccc(O)c3c2=O)OC=C(C)[C@H]1O was read as UCHL1 block -1, OTUD3 block 10, USP7 block -2 and USP10 block 0.

Bioassay records (PubChem)
